# In the supplement of paper PMC12494721:
# Counter-ions that a name gives are not always drawn.
# Legend:
# Conditions in all cases: 20 µM; incubation time: 27 h, anaerobic, 37 °C;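 for the amine columns active = adjusted P below 0.05 in both replicates with a change the same way and a mean fold change under 0.8 or over 1.25; inactive = the rest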
# [1] = system: Clostridium sporogenes DSM 1664; assay: growth (OD595) fold change vs plate DMSO controls (fold change (ratio)); higher = more growth
# Summary of the method: (§1)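 Growth is expressed as the fold change relative to the median of the DMSO control wells on each plate. Cultures in mGAM were grown anaerobically in 96-well plates for 27 h at 37 °C, shaken, and read at 595 nm. Readings were blank-subtracted, corrected for compound background with 20 µM compound solutions in water, and converted to OD with a calibration factor of 5. Fold changes above 1.5 were set to NA, and each value is the mean of 2 biological replicates.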
# [2] = system: Escherichia coli IAI1; assay: as above
# Summary of the method: as §1
# [3] = system: Klebsiella aerogenes DSM 30053; assay: as above
# Summary of the method: as §1
# [4] = system: Ruminococcus gnavus DSM 108212; assay: as above
# Summary of the method: as §1
# [5] = system: Klebsiella aerogenes DSM 30053; assay: fold change of Histamine concentration vs plate DMSO controls (fold change (ratio)); higher = more amine produced, active = hit call of the paper (significant change in both replicates, either direction)
# Summary of the method: (§2)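 In 80 µL wells, cultures of four gut bacterial strains in mGAM started at OD 0.1 before a 1:1 dilution and grew anaerobically at 37 °C for 27 h. Compounds were added to 20 µM final, except sweeteners at 50 µM final. After extraction of whole cultures with cold acetonitrile/methanol plus 0.1% formic acid and centrifugation, amines were measured by LC–triple-quadrupole MS in dynamic MRM mode against external calibration curves, with within-batch drift correction. Values give fold change over DMSO controls on the same plate, averaged across 2 biological replicates.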
# [6] = system: Clostridium sporogenes DSM 1664; assay: fold change of Tryptamine concentration vs plate DMSO controls (fold change (ratio)); higher = more amine produced, active = hit call of the paper (significant change in both replicates, either direction)
# Summary of the method: as §2
# [7] = system: Ruminococcus gnavus DSM 108212; assay: as above
# Summary of the method: as §2
# [8] = system: Escherichia coli IAI1; assay: fold change of Putrescine concentration vs plate DMSO controls (fold change (ratio)); higher = more amine produced, active = hit call of the paper (significant change in both replicates, either direction)
# Summary of the method: as §2
# [9] = system: Klebsiella aerogenes DSM 30053; assay: as above
# Summary of the method: as §2
# [10] = system: Escherichia coli IAI1; assay: fold change of Cadaverine concentration vs plate DMSO controls (fold change (ratio)); higher = more amine produced, active = hit call of the paper (significant change in both replicates, either direction)
# Summary of the method: as §2
# [11] = system: Klebsiella aerogenes DSM 30053; assay: as above
# Summary of the method: as §2
# [12] = system: Ruminococcus gnavus DSM 108212; assay: fold change of 2-Phenylethylamine concentration vs plate DMSO controls (fold change (ratio)); higher = more amine produced, active = hit call of the paper (significant change in both replicates, either direction)
# Summary of the method: as §2
Compound,growth [1],growth [2],growth [3],growth [4],fold change of Histamine concentration [5],fold change of Tryptamine concentration [6],fold change of Tryptamine concentration [7],fold change of Putrescine concentration [8],fold change of Putrescine concentration [9],fold change of Cadaverine concentration [10],fold change of Cadaverine concentration [11],fold change of 2-Phenylethylamine concentration [12]
C[C@]12CC[C@@H]3c4ccc(OC(=O)N(CCCl)CCCl)cc4CC[C@H]3[C@@H]1CC[C@@H]2O [Estramustine],0.804,0.998,0.983,1.24,0.899 (inactive),0.616 (active),0.949 (inactive),1.01 (inactive),1.01 (inactive),1.05 (inactive),1.04 (inactive),0.928 (inactive)
Nc1nc(N)nc(NC2CC2)n1 [Cyromazine],1.07,1.02,1.01,1.03,0.979 (inactive),1.02 (inactive),0.995 (inactive),1.02 (inactive),1.03 (inactive),0.979 (inactive),1 (inactive),1 (inactive)
CCCC(C)C1(CC)C(=O)NC(=O)NC1=O (stereo not drawn) [Pentobarbital],1.06,1.08,0.979,0.814,1.07 (inactive),0.993 (inactive),1.02 (inactive),1.1 (inactive),1.02 (inactive),1.01 (inactive),0.988 (inactive),1.04 (inactive)
O=C(O)C(F)(F)C(F)(F)C(F)(F)C(F)(F)C(F)(F)C(F)(F)C(F)(F)F [PFOA (Perfluorooctanoic acid)],0.946,1.02,0.999,0.985,1.02 (inactive),0.979 (inactive),0.94 (inactive),1.03 (inactive),1 (inactive),1.02 (inactive),0.992 (inactive),0.878 (inactive)
COc1ccc(Cc2nccc3cc(OC)c(OC)cc23)cc1OC [Papaverine hydrochloride],1.17,1.02,1.08,0.848,0.961 (inactive),1 (inactive),0.99 (inactive),0.964 (inactive),0.992 (inactive),1.22 (inactive),1.02 (inactive),1.06 (inactive)
CC1(C)C(C=C(Cl)Cl)C1C(=O)OCc1cccc(Oc2ccccc2)c1 (mixture of isomers),0.957,0.993,1,1.07,1.01 (inactive),1.05 (inactive),1.03 (inactive),1.04 (inactive),0.995 (inactive),1.06 (inactive),1 (inactive),1.02 (inactive)
CN1CCN(C(=O)OC2c3nccnc3C(=O)N2c2ccc(Cl)cn2)CC1 (stereo not drawn) [Zopiclone],1.13,0.987,0.952,0.842,1.03 (inactive),1.02 (inactive),0.989 (inactive),0.98 (inactive),1.02 (inactive),0.979 (inactive),0.99 (inactive),0.988 (inactive)
Cc1ccccc1[N+](=O)[O-] [2-Nitrotoluene],0.884,0.993,0.968,0.984,0.994 (inactive),0.993 (inactive),0.981 (inactive),0.996 (inactive),1.01 (inactive),1.01 (inactive),0.993 (inactive),0.978 (inactive)
CSc1nnc(C(C)(C)C)c(=O)n1N,0.994,1.01,1,0.945,0.976 (inactive),0.982 (inactive),1.07 (inactive),0.945 (inactive),0.978 (inactive),0.959 (inactive),1.04 (inactive),1.13 (inactive)
Oc1ccc(C(c2ccc(O)cc2)(C(F)(F)F)C(F)(F)F)cc1 [Bisphenol AF],1.04,1.07,0.956,0.983,1.08 (inactive),0.718 (inactive),0.717 (active),1.01 (inactive),0.989 (inactive),1.03 (inactive),0.99 (inactive),0.723 (inactive)
CCCC(Cn1cncn1)c1ccc(Cl)cc1Cl (stereo not drawn),0.931,0.973,1.02,0.977,1.02 (inactive),1.01 (inactive),0.984 (inactive),1.02 (inactive),1.02 (inactive),0.965 (inactive),0.997 (inactive),0.953 (inactive)
CN[C@@H]1C[C@@H](c2ccc(Cl)c(Cl)c2)c2ccccc21 [Indatraline hydrochloride],1.13,1.06,0.959,0.932,0.904 (inactive),1.29 (inactive),0.8 (inactive),0.811 (inactive),0.863 (inactive),0.98 (inactive),1.1 (inactive),0.883 (inactive)
C[C@]12COC(=O)C[C@@H]1CC[C@@H]1[C@@H]2CC[C@@]2(C)[C@H]1CC[C@]2(C)O [Oxandrolone],0.947,0.993,1.03,0.877,0.945 (inactive),0.945 (inactive),1.01 (inactive),0.974 (inactive),0.991 (inactive),1.02 (inactive),0.999 (inactive),1.06 (inactive)
CN1COCN(Cc2cnc(Cl)s2)/C1=N\[N+](=O)[O-],0.973,1.02,1,0.969,1.01 (inactive),0.906 (inactive),0.912 (inactive),1.03 (inactive),1.01 (inactive),1.03 (inactive),0.993 (inactive),0.88 (inactive)
C[N+]1(C)CCOC(O)(c2ccc(-c3ccc(C4(O)C[N+](C)(C)CCO4)cc3)cc2)C1 (stereo not drawn) [Hemicholinium bromide],1.04,0.992,1.2,1.27,0.912 (inactive),1.18 (inactive),1.06 (inactive),1.01 (inactive),0.995 (inactive),0.928 (inactive),1.02 (inactive),1.07 (inactive)
C=C1C[C@@H]2[C@H](CC[C@]3(C)C(=O)CC[C@@H]23)[C@@]2(C)C=CC(=O)C=C12 [Exemestane],0.934,1,1.03,1.07,0.984 (inactive),1.07 (inactive),1.03 (inactive),1.05 (inactive),0.981 (inactive),0.996 (inactive),1 (inactive),1.02 (inactive)
CS(=O)(=O)c1cc(C(F)(F)F)ccc1C(=O)c1cnoc1C1CC1,0.937,1.09,1.09,0.964,0.825 (inactive),0.986 (inactive),0.989 (inactive),0.958 (inactive),0.976 (inactive),0.905 (inactive),1.01 (inactive),1 (inactive)
C[C@]12CC[C@H](O)C[C@H]1CC[C@@H]1[C@@H]2CC[C@]2(C)[C@@H](C3=CC(=O)OC3)CC[C@]12O [Digitoxigenin],1.02,1.02,0.986,1,1.06 (inactive),1.05 (inactive),1.02 (inactive),1.03 (inactive),1.01 (inactive),1.01 (inactive),0.989 (inactive),1.03 (inactive)
CC(COc1ccc(Oc2ccccc2)cc1)Oc1ccccn1 (stereo not drawn),1.06,0.987,1.01,0.945,1.02 (inactive),1.02 (inactive),1.06 (inactive),1.01 (inactive),1.03 (inactive),1.02 (inactive),1.02 (inactive),1.08 (inactive)
Cc1cccc(C)c1NC1=NCCCS1 [Xylazine],1.16,0.985,0.959,0.87,1.09 (inactive),1.01 (inactive),1 (inactive),1.03 (inactive),1.02 (inactive),0.991 (inactive),0.993 (inactive),1 (inactive)
O=NN(CCO)CCO [DMNA (N-nitrosodiethanolamine)],0.95,1.15,1,1.09,0.975 (inactive),0.994 (inactive),1.05 (inactive),1.03 (inactive),0.957 (inactive),0.978 (inactive),1.03 (inactive),1.08 (inactive)
CCCCCCCCCCCCN=C(N)N,1.1,0.995,1.02,1.19,1.03 (inactive),0.927 (inactive),0.896 (inactive),1.01 (inactive),1.06 (inactive),0.951 (inactive),1.03 (inactive),0.893 (inactive)
O=[N+]([O-])c1cc(C(F)(F)F)c(Cl)c([N+](=O)[O-])c1Nc1ncc(C(F)(F)F)cc1Cl,0.825,0.986,0.991,1.18,1.07 (inactive),0.464 (inactive),0.887 (inactive),1.05 (inactive),1.05 (inactive),1.15 (inactive),1.02 (inactive),0.826 (inactive)
O=C(Nc1ccc(F)cc1F)c1cccnc1Oc1cccc(C(F)(F)F)c1,0.931,1.02,1.03,0.965,1.01 (inactive),0.987 (inactive),0.983 (inactive),1.01 (inactive),0.995 (inactive),1.03 (inactive),0.993 (inactive),0.987 (inactive)
